One experiment concerns Plasmodium falciparum. Description: GSK_TCMDC: Inhibition of Plasmodium falciparum 3D7 in whole red blood cells, using parasite LDH activity as an index of growth. Test compounds present at 2uM. Type of experiment: functional.
As usually defined, the Inhibition is the percentage by which the read-out fell short of the control. A high value points to strong suppression. Take `COc1ccc(CNC2CCN(C)CC2)cc1-c1ccc(S(=O)(=O)NCc2ccccc2)cc1.O=C(O)C(F)(F)F`: the Inhibition is 100%.

Consider `FC(F)(F)c1ccc(NC(=S)N2CCC(CCN3CCC(c4c[nH]c5ccccc45)CC3)CC2)cc1`, for which the Inhibition is 98%.

`Br.CC1(C)NC(N)=NC(=N)N1OCCCc1cccc(C(F)(F)F)c1` gave an Inhibition of 95%.

`Nc1nccc2ccc(OC3CCCCC3)cc12.O=CO` displayed an Inhibition of 98%.

`Cc1cc(NCC(C)C)c2[nH]nc(-c3ccccc3)c2n1` came in with an Inhibition of 99%.

With `CC1CCc2c(C(=O)Nc3c(F)cc(F)cc3Br)csc2C1` (stereo not drawn), the Inhibition is reported as 96%.

Compound `Cc1c(-c2cccc(Br)c2)[nH]c2nc(N)nc(N)c12` had an Inhibition of 100%.

`Cc1cc(C(=O)CN2C(=O)NC3(CCCc4ccccc43)C2=O)c(C)n1Cc1ccco1` (stereo not drawn): the Inhibition was 90%.

Consider `O=C(O)c1cc(C(F)(F)F)co1`, for which the Inhibition is reported as 96%.

As to `CN1CCN(CC(O)CNC(=O)Nc2ccc(Br)cc2)CC1.O=C(O)C(F)(F)F` (stereo not drawn), the Inhibition amounted to 100%.

`O=C(Nc1cccc(C(F)(F)F)c1)c1cc([N+](=O)[O-])cc2cn[nH]c12` had an Inhibition of 100%.

Compound `COc1ccc(-c2ccc(CNC3Cc4ccccc4C3)cc2)cc1S(=O)(=O)NCCN1CCCC1.O=C(O)C(F)(F)F` yielded an Inhibition of 100%.

Take `COc1cc(Cc2c(C)nc3nc(N)nc(N)c3c2C)c(Br)c(OC)c1OC.Cl`: the Inhibition was determined as 93%.

Another experiment deals with Plasmodium falciparum. Description: GSK_TCMDC: Inhibition of Plasmodium falciparum Dd2 in whole red blood cells, using parasite LDH activity as an index of growth. Test compounds present at 2uM. Type of experiment: functional.
For the compound `Cc1cc(=O)c(-c2ccc(Oc3cccc(Cl)c3)cc2)c(C)[nH]1`, the Inhibition was 89%.

Compound `CN(C)CCN(C)Cc1ccc(-c2cccc(NC(=O)c3ccc(Cl)cc3)c2)cc1.O=C(O)C(F)(F)F` had an Inhibition of 71%.

`CCCCN(CCCC)Cc1cc2ccccc2cc1O.Cl`: the Inhibition is given as 98%.

Compound `Cl.N#Cc1ccc2c(c1)CCN(CCC1CCC(NC(=O)Nc3cnc4ccccc4c3)CC1)C2` (stereo not drawn) had an Inhibition of 9%.

`Cl.N=C(N)NN=Cc1cc([N+](=O)[O-])ccc1Sc1ccccc1CO` displayed an Inhibition of 0%.

`CCCN1CCC=C(c2cccc(Nc3nccc(Nc4cc(OC)ccc4C)n3)c2)C1.Cl` showed an Inhibition of 35%.

Consider `O=C(N[C@@H](CC1CCCCC1)C(=O)NCCN1CCCC1)c1ccc(O)c(-c2ccc(Cl)c(Cl)c2)c1`, for which the Inhibition came out at 99%.

As for `CCCc1cc(C(=O)N[C@@H](Cc2ccccc2)[C@H](O)CNC(C)(C)c2cccc(OC)c2)c(F)c(N2CCCC2=O)c1.O=CO`, the Inhibition is reported as 98%.

The compound `Cc1ccc(C(NC(=O)c2ccccc2)c2ccc3cccnc3c2O)cc1` (stereo not drawn) registered an Inhibition of 72%.

Compound `Cc1cccc2nc(-c3cccc(-c4cccc(NC(=O)CNC(=O)c5ccc(O)cc5)c4)c3)[nH]c12` returned an Inhibition of 49%.

The compound `Cc1cc(NC(=O)c2ccco2)ccc1OC1CCN(Cc2ccc(C#N)cc2)CC1.O=C(O)C(F)(F)F` came in with an Inhibition of 89%.

`Cc1cc(Nc2ccncc2)n2nc(C)c(-c3ccc(Cl)cc3)c2n1` had an Inhibition of 99%.

On to `CC(=O)Nc1ccc(C(=O)Nc2cccc(-c3cccc(-c4nc5cc(F)ccc5[nH]4)c3)c2)cn1`, for which the Inhibition was determined as 98%.

Compound `CC(Cl)=CCc1c(C)nc2c(ccc3ccccc32)c1O` registered an Inhibition of 96%.

Consider `O=C(Nc1cccc(CN2CCCN(Cc3ccsc3)CC2)c1)c1ccc(-c2ccccc2)cc1.O=C(O)C(F)(F)F`, for which the Inhibition is given as 11%.

With `Cc1cccc2nc(-c3cccc(-c4cccc(NC(=O)NC5CC5c5ccccc5)c4)c3)[nH]c12` (stereo not drawn), the Inhibition was determined as 28%.

`Cc1ccc(Cn2cnc(N3CC(C)NC(C)C3)cc2=O)cc1NC(=O)Nc1ccc(-c2ccccc2)cc1.O=C(O)C(F)(F)F` (stereo not drawn) yielded an Inhibition of 15%.

Regarding `Cc1cc(C2CCN(CCCCNC(=O)c3ccc(-c4ccc(C#N)cc4)cc3)CC2)c(C)cc1O`, the Inhibition is given as 96%.

For `O=S(=O)(ON=C1CCc2ccccc21)c1ccc(Cl)cc1`, the Inhibition amounted to 79%.

Regarding `CCOC(=O)c1cc(C(=O)NCCCCN2CCC(c3ccc4c(c3OC)CCCC4)CC2)ccc1-c1ccc(C(F)(F)F)cc1`, the Inhibition stood at 60%.

For the compound `O=C(O)C(F)(F)F.c1cc(CN2CCN(CCN3CCOCC3)CC2)cc(-c2ccc(-c3nc4ccccc4[nH]3)cc2)c1`, the Inhibition stood at 100%.

For the compound `CCNc1cc(C(=O)N[C@@H](Cc2ccccc2)[C@H](O)CNCCc2cccc3ccccc23)cc(N2CCCC2=O)c1.O=CO`, the Inhibition amounted to 39%.

The compound `Cc1cnc(C(=O)Nc2cccc(-c3ccc(-c4nc5cc(F)ccc5[nH]4)cc3)c2)cn1` displayed an Inhibition of 13%.

With `COc1ccccc1N(C)CCNc1cc(C)nc(Nc2ccc(C)cc2)n1`, the Inhibition is listed as 25%.

In turn, `Cc1cccc2nc(-c3ccc(-c4cccc(NC(=O)COc5ccccc5C(N)=O)c4)s3)[nH]c12` registered an Inhibition of 19%.

For the origin of these results see ChEMBL document CHEMBL1157539, “Thousands of chemical starting points for antimalarial lead identification” (Nature, 2010).
